# Assay results published in ChEMBL document CHEMBL2218924, “A broad activity screen in support of a chemogenomic map for kinase signalling research and drug discovery” (Biochem J, 2013).
# Target: T1, Tyrosine-protein kinase ITK/TSK (Homo sapiens) (UniProt Q08881)
# T1 sequence (whole entry): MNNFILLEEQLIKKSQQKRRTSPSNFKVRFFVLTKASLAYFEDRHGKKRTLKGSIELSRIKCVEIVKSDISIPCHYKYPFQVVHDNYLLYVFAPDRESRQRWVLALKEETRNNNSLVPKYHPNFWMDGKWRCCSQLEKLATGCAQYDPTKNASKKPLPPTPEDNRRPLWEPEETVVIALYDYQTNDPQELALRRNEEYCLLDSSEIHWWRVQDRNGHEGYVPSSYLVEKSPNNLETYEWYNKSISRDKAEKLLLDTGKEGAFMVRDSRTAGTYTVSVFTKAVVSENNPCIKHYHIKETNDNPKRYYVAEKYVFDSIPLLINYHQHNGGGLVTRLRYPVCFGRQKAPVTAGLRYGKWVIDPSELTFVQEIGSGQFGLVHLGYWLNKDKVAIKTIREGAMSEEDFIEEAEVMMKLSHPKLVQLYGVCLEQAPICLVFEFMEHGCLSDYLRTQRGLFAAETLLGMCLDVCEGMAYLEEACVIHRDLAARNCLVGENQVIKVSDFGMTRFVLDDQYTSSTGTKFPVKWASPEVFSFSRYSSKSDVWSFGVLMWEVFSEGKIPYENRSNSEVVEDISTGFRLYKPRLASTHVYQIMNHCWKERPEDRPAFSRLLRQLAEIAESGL
# Settings: at 1 µM
row,SMILES,residual activity
1,COc1cc2ncnc(Nc3cccc(Cl)c3)c2cc1OC,100%
2,Nc1ncnc2c1cnn2-c1ccccc1,102%
3,NC(=O)Nc1sc(-c2ccc(F)cc2)cc1C(N)=O,22%
4,O=C(Nc1nc2ccccc2n1CCN1CCOCC1)c1cccc([N+](=O)[O-])c1,74%
5,Cn1c2ccccc2c2c3c(c4c5ccccc5n(CCC#N)c4c21)CNC3=O,4%
6,c1ccc(-c2cnc(Nc3ccc(OCCN4CCCC4)cc3)s2)cc1,81%
7,O=C(c1cc2cc(O)ccc2[nH]1)c1cc2cc(O)ccc2[nH]1,64%
8,CCCCc1c(-c2ccc(O)cc2)[nH]c2nccnc12,93%
9,COc1ccc(COc2ccc(Cc3cnc(N)nc3N)cc2OC)cc1,100%
